Data reported in PubChem BioAssay (NCI).
The panel holds about 79,000 compounds, 15% with a hit somewhere; the sample as a whole holds those more often. A number with no mark means an inactive call. The source made the active and inactive calls. Rule as the data show it: active = growth inhibition above about 70%; inactive = the rest.

Assays:
[1] = NCI Yeast Anticancer Drug Screen. Data for the rad50 strain (AID 155);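 also: 0% = growth of vehicle-only cultures of the same strain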; conditions: S. cerevisiae rad50 strain growth inhibition, hits give high values
Procedure, shortened: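 Genetically altered yeast (DNA repair pathway); compound treatment; growth inhibition vs vehicle ctrl.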

[2] = NCI Yeast Anticancer Drug Screen. Data for the mec2-1 strain (AID 157); conditions: S. cerevisiae mec2-1 strain, hits give high values
Procedure, shortened: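 Readout is yeast growth inhibition, normalised to vehicle-treated controls, in the mec2-1 strain exposed to compound.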

[3] = NCI Yeast Anticancer Drug Screen. Data for the sgs1 mgt1 strain (AID 161);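 also: 0% = growth of cultures given vehicle only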; conditions: S. cerevisiae sgs1 mgt1 strain, hits give high values
Procedure, shortened: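 Yeast cells carrying a defined DNA-repair defect were exposed to test compounds. Growth inhibition was measured relative to vehicle-treated controls.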

[4] = NCI Yeast Anticancer Drug Screen. Data for the cln2 rad14 strain (AID 165);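 also: 0% = growth equal to vehicle treated cultures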; conditions: S. cerevisiae cln2 rad14 strain, hits give high values
Procedure, shortened: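 Relative to vehicle controls, growth inhibition of compound-treated cln2 rad14 yeast was recorded.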

[5] = NCI Yeast Anticancer Drug Screen. Data for the bub3 strain (AID 167); conditions: S. cerevisiae bub3 mutant strain, hits give high values
Procedure, shortened: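 Yeast carrying a defined mutation is treated with each compound, and growth is compared with that of vehicle-exposed cells to give inhibition.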

[6] = NCI Yeast Anticancer Drug Screen. Data for the mlh1 rad18 strain (AID 175); conditions: S. cerevisiae mlh1 rad18 strain growth inhibition, hits give high values
Procedure, shortened: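 Test agents were incubated with a yeast strain of defined genotype (DNA damage repair defect). Inhibition of growth was derived by comparison with vehicle-exposed cultures.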

[7] = at 5.0 µM (retest, dose inferred, filed as 0.5)
[8] = at 50.0 µM (retest, dose inferred, filed as 5.0)

Row | SMILES | growth inhibition [1, 7] | growth inhibition [1, 8] | growth inhibition ([1]; at 50.0 µM) | growth inhibition [2, 7] | growth inhibition [2, 8] | growth inhibition ([2]; at 50.0 µM) | growth inhibition [3, 7] | growth inhibition [3, 8] | growth inhibition ([3]; at 50.0 µM) | growth inhibition [4, 7] | growth inhibition [4, 8] | growth inhibition ([4]; at 50.0 µM) | growth inhibition [5, 7] | growth inhibition [5, 8] | growth inhibition ([5]; at 50.0 µM) | growth inhibition [6, 7] | growth inhibition [6, 8] | growth inhibition ([6]; at 50.0 µM)
1 | O=C(Nc1ccc(Br)cc1)c1c(-c2ccccc2)c2ccc(O)cc2oc1=O | 0% | 96% (active) | 96.3% (active) | -9% | 97% (active) | 95.5% (active) | -5% | 93% (active) | 98.6% (active) | -7% | 95% (active) | 94% (active) | -10% | 96% (active) | 97.2% (active) | -3% | 96% (active) | 98.4% (active)
2 | CC(C)OC(=O)c1ccc(NC(=O)CCl)cc1 | 0% | -1% | 66.7% | -1% | 5% | 59.8% | 3% | -8% | 79.1% (active) | -1% | 5% | 31.9% | -4% | -2% | 61% | -5% | 6% | 76.2% (active)
3 | CC1c2cc(c3c(c2O)CN([C@@H](C)C2CCCCC2)CO3)C(C)c2cc(c3c(c2O)CN([C@@H](C)C2CCCCC2)CO3)C(C)c2cc(c3c(c2O)CN([C@@H](C)C2CCCCC2)CO3)C(C)c2cc1c1c(c2O)CN([C@@H](C)C2CCCCC2)CO1 (stereo partly specified) | -3% | -5% | 36.6% | -1% | -28% | 2.9% | -3% | -10% | 42.9% | -2% | -44% | 30.8% | -1% | -13% | 69.2% | -6% | -16% | 47.3%
4 | CCCCCOC(=O)CSC#N | 93% (active) | 99% (active) | 98.7% (active) | 97% (active) | 99% (active) | 99% (active) | 96% (active) | 98% (active) | 98.8% (active) | 79% (active) | 99% (active) | 98.5% (active) | 96% (active) | 99% (active) | 98.7% (active) | 91% (active) | 99% (active) | 98.8% (active)
5 | NC(Cc1ccnnc1)C(=O)O (stereo unspecified) | -10% | -5% | -8.6% | 10% | -7% | -36.4% | -7% | -10% | -36.2% | -7% | -11% | 29.1% | -13% | -9% | -22.9% | -16% | -17% | -14.9%
6 | CCOC(=O)c1c(SCC#N)n(-c2ccccc2)c(=S)n(-c2ccccc2)c1=O | 12% | 35% | 80% (active) | -7% | 39% | 81.2% (active) | -8% | 48% | 75.3% (active) | -6% | 77% (active) | 78% (active) | 1% | 85% (active) | 88.5% (active) | -11% | 81% (active) | 75.2% (active)
7 | Cn1c(=O)[nH]c2nnc(-c3ccccc3)nc2c1=O | 7% | 89% (active) | 56.6% | 6% | 92% (active) | 29.2% | 38% | 92% (active) | 61.5% | -3% | 89% (active) | -13.7% | 8% | 93% (active) | 33.4% | 13% | 90% (active) | 68.1%
8 | Oc1ccccc1C(Sc1nc2ccccc2s1)Sc1nc2ccccc2s1 | 4% | 97% (active) | 97.3% (active) | 16% | 97% (active) | 95.8% (active) | 19% | 97% (active) | 97.2% (active) | -1% | 93% (active) | 72% (active) | -3% | 97% (active) | 91% (active) | 3% | 98% (active) | 90% (active)
9 | CC[C@@H](C(=O)[C@@H](C)[C@@H](O)[C@H](C)CCc1ccc(C)c(O)c1C(=O)O)[C@H]1O[C@](CC)([C@H]2CC[C@](O)(CC)[C@H](C)O2)C[C@@H]1C | 36% | 97% (active) | 89.7% (active) | 48% | 98% (active) | 92% (active) | 38% | 98% (active) | 91% (active) | 71% (active) | 99% (active) | 87.8% (active) | 65% | 98% (active) | 88.9% (active) | 35% | 98% (active) | 89.3% (active)
10 | CCOC(=O)C(C(=O)OCC)C(=O)c1ccc2c(c1)OCO2 | 3% | 83% (active) | 52.4% | 2% | 75% (active) | 35.5% | 5% | 90% (active) | 86.9% (active) | 10% | 21% | 1.25% | 7% | 81% (active) | 89.2% (active) | 4% | 94% (active) | 60.4%
11 | CCn1c(O)c(C=Nc2ccccc2)s/c1=N/Nc1nc(-c2ccc(O)c(O)c2)cs1 | 0% | 21% | 57% | -22% | 1% | 48.4% | -6% | 11% | 72.2% (active) | -10% | 6% | 41.5% | -7% | 38% | 79% (active) | -17% | 25% | 66%
12 | COc1ccccc1N=Nc1c(N)nc(N)[nH]c1=O | 4% | 14% | 6.4% | -10% | 16% | 1.05% | -17% | 14% | -2.05% | 0% | -7% | 11.6% | -2% | -2% | 52.5% | 15% | 20% | 9.8%
13 | O=S1(=O)c2ccccc2C(Br)C1Br (stereo unspecified) | 31% | 98% (active) | 99.2% (active) | 30% | 99% (active) | 99.5% (active) | 27% | 99% (active) | 58.4% | 22% | 99% (active) | 99% (active) | 25% | 98% (active) | 99.6% (active) | 56% | 99% (active) | 99.3% (active)
14 | Clc1ccc(CN2COc3c(cc(Cl)c4cccnc34)C2)cc1 | 4% | 71% (active) | 7.5% | 1% | 56% | 63.3% | 1% | 99% (active) | 16.5% | 1% | 99% (active) | 98.8% (active) | -6% | 55% | 99.2% (active) | -7% | 99% (active) | 24.1%
15 | CC(CN(C)C)C(/C=C/c1ccccc1)=N\NC(=O)c1ccccc1 (stereo unspecified) | -14% | 3% | 3.15% | -7% | -7% | 13.1% | -4% | 3% | 3.05% | -11% | -4% | 3.15% | -3% | -11% | -18.4% | 2% | 11% | -3.6%
16 | CC(C)(Br)C(=O)c1ccc([N+](=O)[O-])o1 | 49% | 99% (active) | 90.6% (active) | 62% | 100% (active) | 93.5% (active) | 85% (active) | 100% (active) | 89.4% (active) | 51% | 99% (active) | 84.2% (active) | 42% | 99% (active) | 91.8% (active) | 91% (active) | 99% (active) | 91% (active)
17 | CCNC(=S)N/N=C/c1ccccn1 | -15% | 95% (active) | 81.5% (active) | -42% | 92% (active) | 84% (active) | -29% | 95% (active) | 78.2% (active) | -21% | 95% (active) | 81.2% (active) | -15% | 95% (active) | 82.5% (active) | -33% | 97% (active) | 76.5% (active)
